# Data published in article PMC7862700, “An all-to-all approach to the identification of sequence-specific readers for epigenetic DNA modifications on cytosine”.
# How the values were obtained:
# Assay in all cases: DAPPL (digital affinity profiling via proximity ligation, sequencing); 10 mM Tris-HCl pH 7.5, 50 mM NaCl, 1 mM DTT, 4% glycerol, room temperature, 30 min; GST-TFs on glutathione beads, 16-mer random dsDNA library, 0.1% formaldehyde crosslink after washing; high values mean tight binding
# FEV = molecular target: T1, FEV (Homo sapiens, UniProt Q99581 1-238); conditions: protein: recombinant; tags: N-terminal GST; dsDNA, one strand shown
# T1 sequence: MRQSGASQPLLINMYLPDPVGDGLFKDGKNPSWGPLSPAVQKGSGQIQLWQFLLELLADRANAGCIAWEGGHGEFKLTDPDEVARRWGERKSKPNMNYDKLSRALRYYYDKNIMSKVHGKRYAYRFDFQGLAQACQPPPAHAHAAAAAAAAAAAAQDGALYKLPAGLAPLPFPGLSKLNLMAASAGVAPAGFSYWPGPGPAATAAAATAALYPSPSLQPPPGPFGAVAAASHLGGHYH
# In short: (§1)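 Beads coated with glutathione captured GST-fused human transcription factors that had been expressed in yeast, and the factors were then given DNA barcodes and pooled with a tag-only sample. The pools were incubated with 200 nmole of a random double-stranded 16-mer DNA library in Tris/NaCl/DTT/glycerol buffer for 30 min at room temperature, washed, crosslinked with 0.1% formaldehyde and proximity-ligated with BsaI/T4 ligase at 37 °C for 1 h. PCR amplification and Illumina NextSeq500 sequencing came last. Binding signal is each hexamer's read frequency for a factor divided by its frequency for the tag-only sample.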
# ETV5 = ETV5 (Homo sapiens, UniProt P41161 1-510); conditions: protein: recombinant; tags: N-terminal GST; dsDNA, one strand shown
# ETV5, sequence (P41161 whole entry): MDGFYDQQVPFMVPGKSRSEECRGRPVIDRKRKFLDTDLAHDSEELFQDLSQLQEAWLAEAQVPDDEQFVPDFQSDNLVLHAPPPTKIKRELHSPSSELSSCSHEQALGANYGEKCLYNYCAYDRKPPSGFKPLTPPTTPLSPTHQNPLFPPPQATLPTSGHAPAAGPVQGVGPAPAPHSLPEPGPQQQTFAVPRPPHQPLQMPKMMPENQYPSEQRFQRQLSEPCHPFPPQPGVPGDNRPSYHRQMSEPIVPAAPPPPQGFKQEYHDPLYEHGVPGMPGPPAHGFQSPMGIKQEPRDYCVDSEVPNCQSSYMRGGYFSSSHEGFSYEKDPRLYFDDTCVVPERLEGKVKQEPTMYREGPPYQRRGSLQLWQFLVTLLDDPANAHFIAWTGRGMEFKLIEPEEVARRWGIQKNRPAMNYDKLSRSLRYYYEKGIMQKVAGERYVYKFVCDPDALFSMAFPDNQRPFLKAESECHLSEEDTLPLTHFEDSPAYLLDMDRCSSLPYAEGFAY
# In short: as §1
# HSF1 = HSF1 (Homo sapiens, UniProt Q00613 1-529); conditions: protein: recombinant; tags: N-terminal GST; chain copies: 3; dsDNA, one strand shown
# HSF1, sequence (Q00613 whole entry): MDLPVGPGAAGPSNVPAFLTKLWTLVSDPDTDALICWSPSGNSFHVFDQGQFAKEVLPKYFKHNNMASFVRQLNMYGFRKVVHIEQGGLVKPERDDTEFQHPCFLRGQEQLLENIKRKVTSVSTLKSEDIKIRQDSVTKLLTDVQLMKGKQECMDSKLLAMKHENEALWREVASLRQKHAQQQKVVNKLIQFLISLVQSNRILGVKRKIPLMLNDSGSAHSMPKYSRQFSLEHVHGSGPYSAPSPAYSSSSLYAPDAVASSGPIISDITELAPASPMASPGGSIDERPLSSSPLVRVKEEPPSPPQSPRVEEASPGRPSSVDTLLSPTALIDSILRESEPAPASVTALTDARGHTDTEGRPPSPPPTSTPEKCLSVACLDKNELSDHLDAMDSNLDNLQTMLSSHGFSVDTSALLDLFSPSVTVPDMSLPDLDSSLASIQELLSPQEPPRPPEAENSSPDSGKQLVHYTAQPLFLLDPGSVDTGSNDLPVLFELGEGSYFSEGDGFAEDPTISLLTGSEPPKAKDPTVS
# In short: as §1
# SPIC = molecular target: T2, SPIC (Homo sapiens, UniProt Q8N5J4 1-248); conditions: protein: recombinant; tags: N-terminal GST; dsDNA, one strand shown
# T2 sequence: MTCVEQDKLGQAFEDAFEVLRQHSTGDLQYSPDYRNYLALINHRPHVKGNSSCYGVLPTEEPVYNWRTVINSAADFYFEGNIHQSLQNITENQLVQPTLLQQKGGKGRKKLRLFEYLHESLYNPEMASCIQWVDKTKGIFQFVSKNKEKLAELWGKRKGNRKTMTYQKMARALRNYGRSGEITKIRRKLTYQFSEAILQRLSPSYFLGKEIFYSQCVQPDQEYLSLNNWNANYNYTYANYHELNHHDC
# In short: as §1
# ELF4 = ELF4 (Homo sapiens, UniProt Q99607 1-663); conditions: protein: recombinant; tags: N-terminal GST; dsDNA, one strand shown
# ELF4, sequence (Q99607 whole entry): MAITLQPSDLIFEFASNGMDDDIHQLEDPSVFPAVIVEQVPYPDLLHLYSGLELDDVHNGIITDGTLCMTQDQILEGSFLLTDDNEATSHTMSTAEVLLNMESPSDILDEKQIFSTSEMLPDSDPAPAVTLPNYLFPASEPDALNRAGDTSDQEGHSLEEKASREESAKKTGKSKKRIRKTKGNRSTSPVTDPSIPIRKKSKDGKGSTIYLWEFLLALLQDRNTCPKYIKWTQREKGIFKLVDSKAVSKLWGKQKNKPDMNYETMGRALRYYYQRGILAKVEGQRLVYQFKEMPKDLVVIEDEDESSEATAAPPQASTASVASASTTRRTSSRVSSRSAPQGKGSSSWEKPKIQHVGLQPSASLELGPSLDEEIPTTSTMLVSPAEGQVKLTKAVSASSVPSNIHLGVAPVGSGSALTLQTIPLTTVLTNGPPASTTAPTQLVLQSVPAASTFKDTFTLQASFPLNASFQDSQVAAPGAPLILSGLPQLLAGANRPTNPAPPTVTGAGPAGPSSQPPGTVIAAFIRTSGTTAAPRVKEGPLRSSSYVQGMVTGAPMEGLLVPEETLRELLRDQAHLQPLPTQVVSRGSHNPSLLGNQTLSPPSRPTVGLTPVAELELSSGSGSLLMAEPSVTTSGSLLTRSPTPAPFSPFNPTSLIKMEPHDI
# In short: as §1
# ELK4 = molecular target: T3, ELK4 (Homo sapiens, UniProt P28324-2 1-405); conditions: protein: recombinant; tags: N-terminal GST; dsDNA, one strand shown
# T3 sequence: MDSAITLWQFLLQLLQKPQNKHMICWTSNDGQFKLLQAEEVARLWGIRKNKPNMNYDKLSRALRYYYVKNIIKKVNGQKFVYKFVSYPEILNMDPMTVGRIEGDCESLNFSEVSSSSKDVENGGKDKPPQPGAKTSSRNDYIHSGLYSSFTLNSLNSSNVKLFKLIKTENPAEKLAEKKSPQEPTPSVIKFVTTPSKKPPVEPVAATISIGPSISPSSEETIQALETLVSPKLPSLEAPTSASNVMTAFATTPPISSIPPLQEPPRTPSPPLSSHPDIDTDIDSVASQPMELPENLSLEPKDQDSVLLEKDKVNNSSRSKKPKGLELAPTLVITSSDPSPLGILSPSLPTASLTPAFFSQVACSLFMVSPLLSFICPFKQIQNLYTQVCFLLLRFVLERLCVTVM
# In short: as §1
# ETV2 = molecular target: T4, ETV2 (Homo sapiens, UniProt O00321 1-342); conditions: protein: recombinant; tags: N-terminal GST; dsDNA, one strand shown
# T4 sequence: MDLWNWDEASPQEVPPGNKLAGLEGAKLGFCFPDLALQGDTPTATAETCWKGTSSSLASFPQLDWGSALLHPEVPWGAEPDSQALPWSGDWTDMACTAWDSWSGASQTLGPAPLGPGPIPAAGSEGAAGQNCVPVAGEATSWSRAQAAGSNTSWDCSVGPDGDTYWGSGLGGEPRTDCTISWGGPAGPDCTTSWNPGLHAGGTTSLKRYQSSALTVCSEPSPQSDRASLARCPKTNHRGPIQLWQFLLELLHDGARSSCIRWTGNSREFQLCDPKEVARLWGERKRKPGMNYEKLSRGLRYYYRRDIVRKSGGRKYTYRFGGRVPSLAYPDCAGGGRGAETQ
# In short: as §1
# ELF3 = molecular target: T5, ELF3 (Homo sapiens, UniProt P78545 1-371); conditions: protein: recombinant; tags: N-terminal GST; dsDNA, one strand shown
# T5 sequence: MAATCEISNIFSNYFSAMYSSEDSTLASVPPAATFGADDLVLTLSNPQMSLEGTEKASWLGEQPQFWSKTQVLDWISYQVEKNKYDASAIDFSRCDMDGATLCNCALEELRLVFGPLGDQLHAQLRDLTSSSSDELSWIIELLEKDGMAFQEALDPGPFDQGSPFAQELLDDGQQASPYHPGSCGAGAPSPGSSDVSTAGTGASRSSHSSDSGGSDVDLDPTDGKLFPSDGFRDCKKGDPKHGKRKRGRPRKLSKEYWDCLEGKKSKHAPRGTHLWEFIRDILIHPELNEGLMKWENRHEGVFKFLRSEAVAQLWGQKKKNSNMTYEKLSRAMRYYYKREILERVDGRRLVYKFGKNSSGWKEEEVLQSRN
# In short: as §1
# CRX = CRX (Homo sapiens, UniProt O43186 1-299); conditions: protein: recombinant; tags: N-terminal GST; dsDNA, one strand shown
# CRX, sequence (O43186 whole entry): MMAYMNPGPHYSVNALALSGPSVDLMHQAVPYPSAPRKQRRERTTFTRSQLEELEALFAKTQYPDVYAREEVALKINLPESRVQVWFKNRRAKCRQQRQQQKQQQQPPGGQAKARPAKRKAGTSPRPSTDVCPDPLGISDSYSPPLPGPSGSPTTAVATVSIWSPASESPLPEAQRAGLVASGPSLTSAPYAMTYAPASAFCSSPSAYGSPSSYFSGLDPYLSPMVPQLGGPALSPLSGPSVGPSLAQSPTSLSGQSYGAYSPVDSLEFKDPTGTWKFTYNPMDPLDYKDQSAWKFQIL
# In short: as §1
# ETV1 = ETV1 (Homo sapiens, UniProt P50549 1-477); conditions: protein: recombinant; tags: N-terminal GST; dsDNA, one strand shown
# ETV1, sequence (P50549 whole entry): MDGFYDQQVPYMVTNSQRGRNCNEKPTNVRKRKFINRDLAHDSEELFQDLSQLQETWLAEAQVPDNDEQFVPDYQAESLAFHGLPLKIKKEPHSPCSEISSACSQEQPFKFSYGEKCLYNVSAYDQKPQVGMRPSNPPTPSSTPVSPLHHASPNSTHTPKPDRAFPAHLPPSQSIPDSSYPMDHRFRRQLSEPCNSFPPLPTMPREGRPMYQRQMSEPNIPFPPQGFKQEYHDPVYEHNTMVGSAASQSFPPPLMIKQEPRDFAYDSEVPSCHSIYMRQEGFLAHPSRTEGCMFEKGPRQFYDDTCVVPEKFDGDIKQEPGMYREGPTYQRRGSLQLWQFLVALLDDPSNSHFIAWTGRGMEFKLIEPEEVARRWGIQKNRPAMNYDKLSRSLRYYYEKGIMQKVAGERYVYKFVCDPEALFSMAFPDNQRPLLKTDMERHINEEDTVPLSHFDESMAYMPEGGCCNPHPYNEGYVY
# In short: as §1
# ERF = molecular target: T6, ERF (Homo sapiens, UniProt P50548 1-548); conditions: protein: recombinant; tags: N-terminal GST; dsDNA, one strand shown
# T6 sequence: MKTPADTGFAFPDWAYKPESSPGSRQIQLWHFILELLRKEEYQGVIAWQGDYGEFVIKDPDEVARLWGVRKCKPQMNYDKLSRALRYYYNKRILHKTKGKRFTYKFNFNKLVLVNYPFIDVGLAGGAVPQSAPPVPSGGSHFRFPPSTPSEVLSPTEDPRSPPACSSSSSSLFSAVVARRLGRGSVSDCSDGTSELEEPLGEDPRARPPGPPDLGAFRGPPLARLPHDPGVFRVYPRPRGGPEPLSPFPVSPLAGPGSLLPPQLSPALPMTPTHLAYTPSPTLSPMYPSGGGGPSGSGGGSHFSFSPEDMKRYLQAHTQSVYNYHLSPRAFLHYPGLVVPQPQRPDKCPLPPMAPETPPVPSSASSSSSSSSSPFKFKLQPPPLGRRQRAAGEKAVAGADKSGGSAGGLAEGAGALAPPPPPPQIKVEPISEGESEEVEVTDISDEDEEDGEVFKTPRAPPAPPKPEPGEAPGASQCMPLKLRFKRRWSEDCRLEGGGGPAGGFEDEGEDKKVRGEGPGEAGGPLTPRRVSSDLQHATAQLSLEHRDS
# In short: as §1
# ETV3L = molecular target: T7, ETV3L (Homo sapiens, UniProt Q6ZN32 1-361); conditions: protein: recombinant; tags: N-terminal GST; dsDNA, one strand shown
# T7 sequence: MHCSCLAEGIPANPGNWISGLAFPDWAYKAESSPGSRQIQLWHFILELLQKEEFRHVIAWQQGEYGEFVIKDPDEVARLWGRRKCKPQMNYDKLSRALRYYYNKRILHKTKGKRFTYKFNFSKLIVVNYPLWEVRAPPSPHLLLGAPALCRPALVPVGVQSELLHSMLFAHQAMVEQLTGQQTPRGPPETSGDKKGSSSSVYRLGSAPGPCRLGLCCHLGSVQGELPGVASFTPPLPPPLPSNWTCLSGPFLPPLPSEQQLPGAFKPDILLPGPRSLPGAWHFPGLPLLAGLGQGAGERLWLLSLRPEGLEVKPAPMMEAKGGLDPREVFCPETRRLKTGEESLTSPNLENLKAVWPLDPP
# In short: as §1
# ETS2 = molecular target: T8, ETS2 (Homo sapiens, UniProt P15036 1-469); conditions: protein: recombinant; tags: N-terminal GST; dsDNA, one strand shown
# T8 sequence: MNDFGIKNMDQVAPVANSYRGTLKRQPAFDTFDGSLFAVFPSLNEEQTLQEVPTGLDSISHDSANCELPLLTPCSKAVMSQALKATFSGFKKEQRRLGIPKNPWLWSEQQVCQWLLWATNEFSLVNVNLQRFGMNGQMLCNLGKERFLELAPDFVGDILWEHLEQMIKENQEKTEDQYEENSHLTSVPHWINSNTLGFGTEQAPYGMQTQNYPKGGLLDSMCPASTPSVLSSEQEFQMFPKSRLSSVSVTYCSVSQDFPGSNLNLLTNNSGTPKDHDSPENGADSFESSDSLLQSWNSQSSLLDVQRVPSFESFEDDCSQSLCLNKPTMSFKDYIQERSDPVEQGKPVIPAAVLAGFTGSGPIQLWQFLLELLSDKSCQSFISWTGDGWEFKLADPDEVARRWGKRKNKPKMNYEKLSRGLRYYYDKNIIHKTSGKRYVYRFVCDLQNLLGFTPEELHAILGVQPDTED
# In short: as §1
# SPDEF = molecular target: T9, SPDEF (Homo sapiens, UniProt O95238 1-335); conditions: protein: recombinant; tags: N-terminal GST; dsDNA, one strand shown
# T9 sequence: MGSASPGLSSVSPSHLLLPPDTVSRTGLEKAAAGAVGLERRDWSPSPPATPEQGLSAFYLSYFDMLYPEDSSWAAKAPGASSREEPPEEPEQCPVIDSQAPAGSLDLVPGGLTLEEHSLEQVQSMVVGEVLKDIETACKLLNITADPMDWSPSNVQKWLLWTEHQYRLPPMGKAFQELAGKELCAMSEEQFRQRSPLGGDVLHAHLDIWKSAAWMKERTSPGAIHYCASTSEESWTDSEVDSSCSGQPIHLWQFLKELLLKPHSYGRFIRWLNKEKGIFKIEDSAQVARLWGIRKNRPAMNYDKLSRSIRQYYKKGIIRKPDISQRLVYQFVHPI
# In short: as §1
# ETV7 = molecular target: T10, ETV7 (Homo sapiens, UniProt Q9Y603 1-341); conditions: protein: recombinant; tags: N-terminal GST; dsDNA, one strand shown
# T10 sequence: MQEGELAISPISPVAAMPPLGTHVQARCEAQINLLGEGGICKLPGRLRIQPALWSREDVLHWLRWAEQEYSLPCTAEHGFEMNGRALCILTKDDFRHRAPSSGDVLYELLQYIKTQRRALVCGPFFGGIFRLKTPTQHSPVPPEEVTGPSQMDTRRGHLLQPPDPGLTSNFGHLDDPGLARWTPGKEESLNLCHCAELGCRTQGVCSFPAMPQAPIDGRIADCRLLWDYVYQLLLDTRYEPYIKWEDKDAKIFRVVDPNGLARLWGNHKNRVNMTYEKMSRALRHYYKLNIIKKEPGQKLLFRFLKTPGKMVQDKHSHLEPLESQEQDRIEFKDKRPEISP
# In short: as §1
# ELF5 = molecular target: T11, ELF5 (Homo sapiens, UniProt Q9UKW6-2 1-255); conditions: protein: recombinant; tags: N-terminal GST; dsDNA, one strand shown
# T11 sequence: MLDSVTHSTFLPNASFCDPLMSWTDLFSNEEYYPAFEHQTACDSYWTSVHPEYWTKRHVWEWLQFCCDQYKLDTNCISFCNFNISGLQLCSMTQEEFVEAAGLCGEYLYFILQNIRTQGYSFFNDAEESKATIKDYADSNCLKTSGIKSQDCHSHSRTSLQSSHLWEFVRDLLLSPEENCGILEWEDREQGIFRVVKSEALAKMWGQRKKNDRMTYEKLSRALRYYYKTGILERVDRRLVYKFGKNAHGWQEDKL
# In short: as §1
# ETV3 = molecular target: T12, ETV3 (Homo sapiens, UniProt P41162-2 1-143); conditions: protein: recombinant; tags: N-terminal GST; dsDNA, one strand shown
# T12 sequence: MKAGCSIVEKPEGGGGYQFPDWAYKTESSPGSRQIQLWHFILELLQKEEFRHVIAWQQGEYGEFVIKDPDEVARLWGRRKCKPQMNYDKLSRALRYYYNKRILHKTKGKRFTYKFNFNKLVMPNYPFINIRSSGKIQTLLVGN
# In short: as §1
# ETV6 = ETV6 (Homo sapiens, UniProt P41212 1-452); conditions: protein: recombinant; tags: N-terminal GST; dsDNA, one strand shown
# ETV6, sequence (P41212 whole entry): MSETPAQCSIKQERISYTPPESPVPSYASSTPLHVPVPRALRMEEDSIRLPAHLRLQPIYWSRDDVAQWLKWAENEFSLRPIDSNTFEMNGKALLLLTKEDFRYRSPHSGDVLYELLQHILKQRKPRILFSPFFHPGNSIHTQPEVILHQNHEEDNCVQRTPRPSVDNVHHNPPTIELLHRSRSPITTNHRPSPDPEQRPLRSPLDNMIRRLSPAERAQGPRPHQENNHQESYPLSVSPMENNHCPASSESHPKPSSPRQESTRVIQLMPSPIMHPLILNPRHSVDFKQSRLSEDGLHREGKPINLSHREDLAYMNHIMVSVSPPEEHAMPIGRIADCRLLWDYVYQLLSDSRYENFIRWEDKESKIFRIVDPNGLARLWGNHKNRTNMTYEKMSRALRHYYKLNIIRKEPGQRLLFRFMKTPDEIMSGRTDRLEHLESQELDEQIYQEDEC
# In short: as §1
sequence,measurement,setting,value
TCTGGT,binding signal,FEV,"1.12 fold enrichment (6-mer frequency, TF over GST control)"
same,binding signal,ETV5,"1.28 fold enrichment (6-mer frequency, TF over GST control)"
same,binding signal,HSF1,"1.8 fold enrichment (6-mer frequency, TF over GST control)"
same,binding signal,SPIC,"1.38 fold enrichment (6-mer frequency, TF over GST control)"
same,binding signal,ELF4,"1.28 fold enrichment (6-mer frequency, TF over GST control)"
same,binding signal,ELK4,"1.17 fold enrichment (6-mer frequency, TF over GST control)"
same,binding signal,ETV2,"1.16 fold enrichment (6-mer frequency, TF over GST control)"
same,binding signal,ELF3,"1.34 fold enrichment (6-mer frequency, TF over GST control)"
same,binding signal,CRX,"1.33 fold enrichment (6-mer frequency, TF over GST control)"
same,binding signal,ETV1,"1.1 fold enrichment (6-mer frequency, TF over GST control)"
same,binding signal,ERF,"1.34 fold enrichment (6-mer frequency, TF over GST control)"
same,binding signal,ETV3L,"1.26 fold enrichment (6-mer frequency, TF over GST control)"
same,binding signal,ETS2,"1.16 fold enrichment (6-mer frequency, TF over GST control)"
same,binding signal,SPDEF,"1.28 fold enrichment (6-mer frequency, TF over GST control)"
same,binding signal,ETV7,"1.35 fold enrichment (6-mer frequency, TF over GST control)"
same,binding signal,ELF5,"1.26 fold enrichment (6-mer frequency, TF over GST control)"
same,binding signal,ETV3,"1.29 fold enrichment (6-mer frequency, TF over GST control)"
same,binding signal,ETV6,"1.17 fold enrichment (6-mer frequency, TF over GST control)"
